The source of these data is PubChem BioAssay (Tox21).

Values without a mark were called inactive. Inconclusive results are not listed. The source made the active and inactive calls. Calls follow the shape of the dose curve; as a rule, active = well fitted curve in the direction sought with a large enough effect in the repeat runs; inconclusive = weak or mixed curves; inactive = no such curve, though single readings can be large; an effect the other way counts as inactive or inconclusive.

Experiment [1] can be described thus: Human pregnane X receptor (PXR) small molecule agonists, qHTS cell viability counter screen (AID 1346977). Also: nearly all actives have a fitted effect of over 50% in size. A digest of the protocol:
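HepG2 cells stably carrying the PXR-Luc reporter are cultured with 5% charcoal-stripped FBS and treated with compounds for 24hr. CellTiter-Fluor is added at 23hr and fluorescence is read after 1hr.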

The nature of experiment [2]: Caspase-3/7 induction in HepG2 cells by small molecules, qHTS assay (AID 1346978). Also: nearly all actives have a fitted effect of over 15% in size. An outline of the steps:
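Caspase-3/7 induction was measured by Caspase-Glo 3/7 luminescence (30 min, room temperature) after a 17 hr compound exposure of wild-type HepG2 cells seeded at 2,000 per well and pre-incubated 5 hr.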

A short description of experiment [3]: Caspase-3/7 induction in CHO-K1 cells by small molecules, qHTS cell viability counter screen (AID 1346979). Also: nearly all actives have a fitted effect of over 35% in size. An outline of the steps: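 Seeding: 1,500 CHO-K1 cells/well. Rest: 5hr, 37C. Treatment: compounds in DMSO, 16hr. Read: CellTiter-Fluor, 1hr, fluorescence.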
(In qHTS, concentration-response curves come from the screen itself.)

Experiment [4] in a line: Caspase-3/7 induction in CHO-K1 cells by small molecules, qHTS assay (AID 1346980). Also: nearly all actives have a fitted effect of over 15% in size. An outline of the steps:
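Luminescent Caspase-Glo 3/7 read (30min, room temperature) quantified apoptosis induction. Cells were wild-type CHO-K1, treated with compound for 17hr at 37 C and 5% CO2.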

A short description of experiment [5]: Caspase-3/7 induction in HepG2 cells by small molecules, qHTS cell viability counter screen (AID 1346981). Also: series mostly up to about 92 µM; nearly all actives have a fitted effect of over 30% in size. A digest of the protocol:
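After a 5-hr attachment period at 37 C and 5% CO2, wild-type HepG2 cells received compounds in DMSO. Sixteen hours later CellTiter-Fluor was dispensed and the fluorescent signal quantified after a further hour.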

In experiment [6] the target is Nuclear receptor subfamily 1 group I member 2 (Rattus norvegicus) (UniProt Q9R1A7). In words: Rat pregnane X receptor (rPXR) activation by small molecules, qHTS assay (AID 1346983). Also: nearly all actives have a fitted effect of over 20% in size. Conditions: rPXR luciferase reporter cells, One-Glo luminescence, 24 h; max activation: stronger effect = higher value. A digest of the protocol: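 Luminescent readout (One-Glo luciferase, 30 min room temperature) followed 24 hr compound treatment at 37 C of rPXR cells plated 2,000 per well and preincubated 5hr; qHTS format with compounds delivered in DMSO.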

Experiment [7] has as its target Nuclear receptor subfamily 1 group I member 2 (Homo sapiens) (UniProt O75469). The experiment is described as follows: Human pregnane X receptor (PXR) activation by small molecules, qHTS assay (AID 1346985). Also: nearly all actives have a fitted effect of over 40% in size. An outline of the steps: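 DPX-2 cells (HepG2 co-transfected with a PXR response element and a CYP3A4-promoter luciferase construct) were seeded at 2,000 per well, rested 5 hr at 37C, then exposed to DMSO-dissolved compounds for 24 hr. Activation was read as luciferase luminescence.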

The target of experiment [8] is Cytochrome P450 2C19 (Homo sapiens) (UniProt P33261). The experiment is described as follows: Cytochrome P450 Family 2 Subfamily C Member 19 (CYP2C19) small molecule antagonists: luciferase reporter qHTS assay (AID 1671197). Also: nearly all actives have a fitted effect of over 65% in size. Also: potency is read from the fitted curve at half-maximal effect. As to activity change, negative = inhibition: series mostly up to about 120 µM. An outline of the steps: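 Light output is proportional to CYP2C19 activity: proluciferin substrate is converted to luciferin, then detected by a luciferin detection reagent that also stops the 1 h, 37C NADPH-driven reaction. Ketoconazole serves as positive control.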

Experiment [9] addresses Cytochrome P450 2C9 (Homo sapiens) (UniProt P11712). The experiment is described as follows: Cytochrome P450 Family 2 Subfamily C Member 9 (CYP2C9) small molecule antagonists: luciferase reporter qHTS assay (AID 1671198). Also: nearly all actives have a fitted effect of over 50% in size. Also: potency is read from the fitted curve at half-maximal effect. As to activity change, negative = inhibition: series mostly up to about 120 µM. A digest of the protocol: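 Enzyme-substrate mix preincubated with compound 10 min at room temperature; reaction started with NADPH regeneration solution, 1 h 37C. Luminescent luciferin product read after 20 min detection reagent.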
For orientation: In a reporter assay the amount or activity of a reporter protein is the signal.

For experiment [10], the target named is Cytochrome P450 1A2 (Homo sapiens) (UniProt P05177). In words: Cytochrome P450 Family 1 Subfamily A Member 2 (CYP1A2) small molecule antagonists: luciferase reporter qHTS assay (AID 1671199). Also: nearly all actives have a fitted effect of over 50% in size. Also: potency is read from the fitted curve at half-maximal effect. As to activity change, negative = inhibition: series mostly up to about 120 µM. A digest of the protocol: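 Room-temperature CYP1A2 reaction with proluciferin substrate: compounds added from DMSO, 10 min preincubation, NADPH regeneration for 1 h. Luciferin detection reagent then added; luminescence recorded as RLU.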

Experiment [11] deals with Nuclear receptor subfamily 1 group I member 2 (Homo sapiens) (UniProt O75469). In words: CYP3A4 induction through human pregnane X receptor (PXR) by small molecules, qHTS assay (AID 1346984). Also: nearly all actives have a fitted effect of over 40% in size. A digest of the protocol:
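Cells (DPX-2; HepG2 with PXR element plus CYP3A4-promoter luciferase) settled 5hr, then were treated 24hr at 37C. A 3hr, 3uM-final Luciferin-IPA step preceded luminescence measurement with One-Glo.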

In experiment [12] the target is Cytochrome P450 2D6 (Homo sapiens) (UniProt P10635). In words: Cytochrome P450 Family 2 Subfamily D Member 6 (CYP2D6) small molecule antagonists: luciferase reporter qHTS assay (AID 1671196). Also: nearly all actives have a fitted effect of over 50% in size. Also: potency is read from the fitted curve at half-maximal effect. As to activity change, negative = inhibition: series mostly up to about 120 µM. A digest of the protocol:
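Room-temperature luminescent CYP2D6 activity assay: compound preincubated 10 min with enzyme–substrate mix, NADPH-initiated reaction 1 h, detection reagent 20 min before reading.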

Experiment [13] has as its target Voltage-gated inwardly rectifying potassium channel KCNH2 (Homo sapiens) (UniProt Q12809). In words: Human Ether-a-go-go-Related Gene (hERG) channel small molecule antagonists: fluorescence cell-based qHTS assay (AID 1671200). Also: nearly all actives have a fitted effect of over 50% in size. Also: potency is read from the fitted curve at half-maximal effect.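 As to activity change, negative = inhibition: hERG-expressing U2OS cells given a thallium stimulus after FluxOR II dye loading; series mostly up to about 77 µM.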 An outline of the steps:
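First, 1000 cells per well are seeded and cultured overnight at 37 C. Next, FluxOR II dye is loaded for 1 h at room temperature, protected from light. After 10 more minutes, stimulus is added and fluorescence is read.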
A general note: The hERG channel carries a current that helps repolarise heart muscle cells.

Experiment [14] concerns the target Cytochrome P450 3A4 (Homo sapiens) (UniProt P08684). In words: Cytochrome P450 Family 3 Subfamily A Member 4 (CYP3A4) small molecule antagonists: luciferase reporter qHTS assay (AID 1671201). An outline of the steps: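 Enzyme and proluciferin substrate are mixed with test chemicals for 10 min, then NADPH regeneration system drives turnover for 1 h at room temperature. A detection reagent halts the reaction; luminescence after 20 min gives relative activity.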

Experiment [15] concerns the target Nuclear receptor subfamily 1 group I member 2 (Homo sapiens) (UniProt O75469). In words: Human pregnane X receptor (PXR) small molecule agonists, qHTS assay (AID 1346982). Also: nearly all actives have a fitted effect of over 35% in size. An outline of the steps:
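Tox21 qHTS; PXR-Luc HepG2; compounds pinned from DMSO; 24 hr, 37 C; ONE-Glo luciferase detection, 30 min room temperature.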
% is scaled to controls: 0 for no effect and ±100 for the full control effect.

Voltage-gated inwardly rectifying potassium channel KCNH2 (Homo sapiens), sequence (Q12809 whole entry, looked up): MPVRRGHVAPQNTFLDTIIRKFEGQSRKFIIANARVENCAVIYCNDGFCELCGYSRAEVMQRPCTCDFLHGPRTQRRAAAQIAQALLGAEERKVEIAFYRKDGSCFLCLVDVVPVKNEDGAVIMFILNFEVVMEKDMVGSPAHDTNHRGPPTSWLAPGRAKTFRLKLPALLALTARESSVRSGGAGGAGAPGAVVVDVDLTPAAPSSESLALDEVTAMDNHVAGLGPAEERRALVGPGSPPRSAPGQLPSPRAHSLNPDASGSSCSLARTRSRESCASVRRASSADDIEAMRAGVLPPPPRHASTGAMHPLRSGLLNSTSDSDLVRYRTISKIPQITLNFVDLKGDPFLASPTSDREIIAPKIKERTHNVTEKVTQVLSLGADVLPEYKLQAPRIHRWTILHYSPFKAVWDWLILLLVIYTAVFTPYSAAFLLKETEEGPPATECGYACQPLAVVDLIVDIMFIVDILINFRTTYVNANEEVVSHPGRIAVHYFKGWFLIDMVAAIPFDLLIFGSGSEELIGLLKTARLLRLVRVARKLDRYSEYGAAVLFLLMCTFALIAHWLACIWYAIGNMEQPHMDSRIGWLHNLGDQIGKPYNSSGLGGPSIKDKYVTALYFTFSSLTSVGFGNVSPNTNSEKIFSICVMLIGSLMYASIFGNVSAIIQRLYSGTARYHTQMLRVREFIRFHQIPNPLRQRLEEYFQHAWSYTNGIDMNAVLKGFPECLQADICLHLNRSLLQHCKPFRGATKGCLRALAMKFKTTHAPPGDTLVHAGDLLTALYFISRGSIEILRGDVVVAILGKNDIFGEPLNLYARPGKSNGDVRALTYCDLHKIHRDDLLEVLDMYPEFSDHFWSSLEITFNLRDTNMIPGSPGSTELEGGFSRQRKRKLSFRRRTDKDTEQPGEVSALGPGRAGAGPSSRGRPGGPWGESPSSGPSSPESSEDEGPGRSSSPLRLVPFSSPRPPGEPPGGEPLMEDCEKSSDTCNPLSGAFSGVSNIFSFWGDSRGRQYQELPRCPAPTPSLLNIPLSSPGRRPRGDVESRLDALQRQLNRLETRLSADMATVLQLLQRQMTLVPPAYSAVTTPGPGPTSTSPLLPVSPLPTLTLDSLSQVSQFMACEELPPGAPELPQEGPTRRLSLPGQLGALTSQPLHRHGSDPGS
Cytochrome P450 3A4 (Homo sapiens), sequence (P08684 whole entry, looked up): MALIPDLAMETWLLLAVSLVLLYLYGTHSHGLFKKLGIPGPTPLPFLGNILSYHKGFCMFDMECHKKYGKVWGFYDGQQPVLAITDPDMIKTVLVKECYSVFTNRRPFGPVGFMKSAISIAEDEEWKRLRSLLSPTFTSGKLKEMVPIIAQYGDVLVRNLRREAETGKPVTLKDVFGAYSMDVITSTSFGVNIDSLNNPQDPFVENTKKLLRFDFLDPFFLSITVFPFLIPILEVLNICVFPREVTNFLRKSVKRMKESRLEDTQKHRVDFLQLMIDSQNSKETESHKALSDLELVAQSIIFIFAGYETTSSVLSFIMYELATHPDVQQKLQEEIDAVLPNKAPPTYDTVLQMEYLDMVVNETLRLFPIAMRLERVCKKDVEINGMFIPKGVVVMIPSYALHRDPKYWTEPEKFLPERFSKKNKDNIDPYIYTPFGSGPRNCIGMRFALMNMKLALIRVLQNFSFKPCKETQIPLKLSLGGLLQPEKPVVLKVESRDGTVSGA
Nuclear receptor subfamily 1 group I member 2 (Homo sapiens), sequence (O75469 whole entry, looked up): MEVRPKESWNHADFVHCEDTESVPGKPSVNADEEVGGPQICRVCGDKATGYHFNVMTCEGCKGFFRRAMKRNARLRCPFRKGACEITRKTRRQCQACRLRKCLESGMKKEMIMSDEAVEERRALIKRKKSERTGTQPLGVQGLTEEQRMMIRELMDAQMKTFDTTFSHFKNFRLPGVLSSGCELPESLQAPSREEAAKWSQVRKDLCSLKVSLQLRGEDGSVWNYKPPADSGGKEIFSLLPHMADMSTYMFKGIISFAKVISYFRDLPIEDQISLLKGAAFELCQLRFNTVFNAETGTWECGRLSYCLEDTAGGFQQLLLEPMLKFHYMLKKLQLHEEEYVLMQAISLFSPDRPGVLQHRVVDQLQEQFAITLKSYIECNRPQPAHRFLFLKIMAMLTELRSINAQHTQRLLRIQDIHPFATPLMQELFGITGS
Nuclear receptor subfamily 1 group I member 2 (Rattus norvegicus), sequence (Q9R1A7 whole entry, looked up): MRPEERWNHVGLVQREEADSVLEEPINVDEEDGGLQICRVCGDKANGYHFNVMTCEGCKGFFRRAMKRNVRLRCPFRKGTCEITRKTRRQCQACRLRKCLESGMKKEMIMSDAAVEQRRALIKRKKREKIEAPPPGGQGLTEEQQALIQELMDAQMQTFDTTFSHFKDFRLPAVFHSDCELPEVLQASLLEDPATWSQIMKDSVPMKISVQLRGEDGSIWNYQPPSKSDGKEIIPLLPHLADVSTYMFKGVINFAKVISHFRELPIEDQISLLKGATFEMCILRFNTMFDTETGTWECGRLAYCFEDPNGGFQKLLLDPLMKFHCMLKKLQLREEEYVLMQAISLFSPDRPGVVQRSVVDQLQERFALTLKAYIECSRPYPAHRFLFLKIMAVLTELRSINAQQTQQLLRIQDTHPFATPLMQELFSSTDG
Cytochrome P450 2C19 (Homo sapiens), sequence (P33261 whole entry, looked up): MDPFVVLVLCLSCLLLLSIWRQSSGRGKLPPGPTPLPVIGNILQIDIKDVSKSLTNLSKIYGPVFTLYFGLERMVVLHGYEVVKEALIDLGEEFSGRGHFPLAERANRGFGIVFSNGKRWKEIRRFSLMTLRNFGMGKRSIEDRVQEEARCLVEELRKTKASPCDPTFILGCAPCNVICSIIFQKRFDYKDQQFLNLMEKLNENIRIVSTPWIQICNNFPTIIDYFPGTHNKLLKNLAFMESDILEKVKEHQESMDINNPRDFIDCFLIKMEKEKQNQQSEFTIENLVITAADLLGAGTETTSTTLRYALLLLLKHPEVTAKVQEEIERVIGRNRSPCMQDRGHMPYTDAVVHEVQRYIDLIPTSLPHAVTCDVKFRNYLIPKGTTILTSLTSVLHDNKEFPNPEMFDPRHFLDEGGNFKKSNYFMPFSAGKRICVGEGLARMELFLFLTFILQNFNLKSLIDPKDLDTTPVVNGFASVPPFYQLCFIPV
Cytochrome P450 1A2 (Homo sapiens), sequence (P05177 whole entry, looked up): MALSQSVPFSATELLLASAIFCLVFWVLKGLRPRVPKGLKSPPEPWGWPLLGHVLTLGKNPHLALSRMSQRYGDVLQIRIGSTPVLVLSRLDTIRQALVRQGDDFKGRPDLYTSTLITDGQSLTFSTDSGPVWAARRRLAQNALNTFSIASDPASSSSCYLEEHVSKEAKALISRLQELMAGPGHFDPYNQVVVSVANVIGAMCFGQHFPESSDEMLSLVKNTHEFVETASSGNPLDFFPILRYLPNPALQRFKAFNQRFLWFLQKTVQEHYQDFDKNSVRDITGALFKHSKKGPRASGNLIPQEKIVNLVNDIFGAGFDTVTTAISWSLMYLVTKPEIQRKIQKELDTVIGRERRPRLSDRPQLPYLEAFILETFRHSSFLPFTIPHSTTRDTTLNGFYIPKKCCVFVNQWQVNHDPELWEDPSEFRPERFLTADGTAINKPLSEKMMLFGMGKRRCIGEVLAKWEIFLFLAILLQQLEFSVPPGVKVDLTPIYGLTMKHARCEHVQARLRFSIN
Cytochrome P450 2D6 (Homo sapiens), sequence (P10635 whole entry, looked up): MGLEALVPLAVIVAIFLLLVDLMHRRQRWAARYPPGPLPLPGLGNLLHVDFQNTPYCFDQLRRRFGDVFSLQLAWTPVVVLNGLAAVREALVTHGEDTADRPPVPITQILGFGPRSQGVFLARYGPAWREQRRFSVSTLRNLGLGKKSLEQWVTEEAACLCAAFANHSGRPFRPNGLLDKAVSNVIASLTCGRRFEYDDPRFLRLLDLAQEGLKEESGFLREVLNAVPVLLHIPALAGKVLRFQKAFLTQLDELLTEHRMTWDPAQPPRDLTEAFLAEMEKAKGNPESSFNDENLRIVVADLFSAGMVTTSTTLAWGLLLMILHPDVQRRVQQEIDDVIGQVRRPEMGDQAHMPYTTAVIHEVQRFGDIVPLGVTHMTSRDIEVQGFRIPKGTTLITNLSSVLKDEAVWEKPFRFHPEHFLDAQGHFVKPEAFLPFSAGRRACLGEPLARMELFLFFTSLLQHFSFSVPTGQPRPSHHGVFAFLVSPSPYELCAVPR
Cytochrome P450 2C9 (Homo sapiens), sequence (P11712 whole entry, looked up): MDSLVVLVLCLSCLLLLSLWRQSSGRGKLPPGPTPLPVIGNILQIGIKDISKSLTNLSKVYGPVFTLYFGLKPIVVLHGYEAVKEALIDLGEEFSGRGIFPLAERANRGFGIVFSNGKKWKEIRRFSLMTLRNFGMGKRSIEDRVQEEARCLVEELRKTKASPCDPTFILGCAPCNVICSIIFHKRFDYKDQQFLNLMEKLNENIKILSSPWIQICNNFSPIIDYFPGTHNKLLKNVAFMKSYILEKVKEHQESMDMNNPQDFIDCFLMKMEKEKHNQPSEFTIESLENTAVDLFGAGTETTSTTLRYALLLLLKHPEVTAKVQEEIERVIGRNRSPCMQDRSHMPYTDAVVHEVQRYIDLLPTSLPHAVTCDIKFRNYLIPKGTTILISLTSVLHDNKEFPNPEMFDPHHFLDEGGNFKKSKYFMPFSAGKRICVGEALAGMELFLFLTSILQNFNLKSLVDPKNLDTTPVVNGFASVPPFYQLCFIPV

As to `COc1cc(C(=O)NCc2ccc(OCCN(C)C)cc2)cc(OC)c1OC`, the Potency entry in experiment [1], in [3], in [5], in experiment [7], in [8] and in experiment [9] was “inactive” throughout. Also, the Potency result in experiment [10] is “inactive”. The result in experiment [2] and in experiment [4] was inactive. For the same compound, the max activation in experiment [6] is 4.67%.
Consider `[O-][n+]1cccc(CO)c1`, for which the Potency entry in experiment [1], in [3], in experiment [5], in experiment [11], in experiment [7] and in experiment [12] was “inactive” in each case. In addition, the Potency result in experiment [8], in [9], in experiment [10], in experiment [13] and in experiment [14] was “inactive” in each case. The compound was classed as inactive in experiment [2] and in [4]. For the same compound, the max activation in [6] is -1.15%.
On to `O=C(O)CC(C(=O)O)S(=O)(=O)O` (stereo not given), for which the Potency result in experiment [1], in [3], in [5], in experiment [15], in [9] and in [13] was “inactive” each time. In addition, in [14], the Potency result was “inactive”. For the same compound, the result in experiment [2] and in experiment [4] was inactive. Also, the Potency was 8.94 µM (active) in [8] and 31.7 µM (active) in experiment [10].
Regarding `CCOC(=O)COc1cc(-n2ncc(C(F)(F)F)c(C)c2=O)c(F)cc1Cl`, the Potency entry in [1], in experiment [3] and in experiment [5] was “inactive” throughout. In addition, the compound was classed as inactive in experiment [2] and in experiment [4]. For the same compound, the Potency in experiment [12] was 63.3 µM (active); in [8] it was 35.6 µM (active); in experiment [9], 31.7 µM (active); in experiment [10], 35.6 µM (active); in experiment [13] it was 43.6 µM (active).
Take `CCCCCCCCCCCCCCC(=O)O`: the Potency entry in [1], in experiment [3], in experiment [5], in experiment [15], in [12] and in experiment [9] was “inactive” in each case. Besides, the Potency entry in experiment [14] was “inactive”. Further, the compound was called inactive in [2] and in experiment [4]. Also, the Potency in [10] is 35.7 µM (active).
On to `CC(=O)N[C@H]1[C@H]([C@H](O)[C@H](O)CO)OC(C(=O)O)=C[C@@H]1N=C(N)N`, for which the Potency entry in experiment [1], in [3], in [5], in experiment [7], in [12] and in experiment [8] was “inactive” in each case. The Potency entry in experiment [9], in [10], in [13] and in experiment [14] was “inactive” each time. Also, the outcome in [2] and in experiment [4] was inactive. Also, the max activation in experiment [6] is -1.75%.
On to `CCCCN1C=CN(C)C1`, for which the activity change, negative = cytotoxicity in experiment [1] is -1.91% [at 19 µM]; in experiment [3] it was 5.38% [at 19 µM]; in experiment [5], -0.522% [at 19 µM]. Also, the caspase activation in experiment [2] is 1.6% [at 19 µM]. The caspase-3/7 activation in experiment [4] was 0.127% [at 19 µM]. In experiment [15], the activation is 3.9% [at 19 µM]. In addition, the values for the activity change, negative = inhibition in experiment [12] and in experiment [13] were -17.2% [at 23.6 µM] and -0.505% [at 15.8 µM], respectively.
On to `O=C(O)c1cc(C(=O)O)cc(C(=O)O)c1`, for which the Potency entry in experiment [1], in experiment [3], in experiment [5], in experiment [15], in experiment [9] and in [10] was “inactive” throughout. Moreover, the Potency entry in [13] and in [14] was “inactive” throughout. Further, the call in experiment [2] and in [4] was inactive.
For the compound `CCCCCC(=O)OCCc1ccccc1`, the Potency result in [1], in experiment [3], in [5], in experiment [15], in experiment [12] and in experiment [13] was “inactive” throughout. Besides, the Potency entry in experiment [14] was “inactive”. Also, the call in [2] and in experiment [4] was inactive.
